Measured values: PubChem BioAssay
Active and inactive are the calls of the source.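 The calls were made as follows, unless noted: active = inhibition of the reporter signal at or above 50%; inactive = inhibition below 50%.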

Key:
[1] = inhibitors of TNFa-induced NFkB p65 translocation, primary screen, imaging, HUVEC, MLSMR starter and 10KST1 sets (AID 438;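 active = inhibition above 20% together with a positive visual image hit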;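 also: compound added about 3h40 before a 20 min TNFalpha stimulation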;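 as to inhibition: signal is the nuclear over cytoplasmic p65 intensity ratio per well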); details: HUVEC TNFa-induced p65 nuclear translocation; cell count: measured here: nuclei count (cytotoxicity indicator), at 2.08 µM; inhibition: at 2 µM, stronger effect = higher value, 0% TNFa-plus-vehicle, 100% no-TNFa wells
[2] = reduction of polyQ htt aggregates in cells – imaging, exon1htt(103Q)mCFP cells, high-content imaging, primary screen (AID 483;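 active = visual image review flags a hit and inhibition of aggregation exceeds 20%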;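 also: compound exposure lasted 3 days before fixation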;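 as to nuclei count: percent of the per-plate median nuclei count of sample wells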); details: exon1htt(103Q)mCFP cell line, aggregate imaging, at 2 µM; inhibition of aggregation: stronger effect = higher value; nuclei count: measured here: cell count, toxicity
[3] = endothelial E-selectin expression blockers – imaging, HUVEC, immunofluorescence, MLSMR starter and 10KST1 sets, primary screen (AID 487;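 active = visually confirmed hit in the image check and inhibition above 20%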;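 as to inhibition: signal is fraction of cell area covered by stained E-selectin grains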;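 as to nuclei count: 100% = median nuclei count of all wells on the same plate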); details: HUVEC TNFalpha-induced E-selectin immunofluorescence imaging, at 2 µM; inhibition: stronger effect = higher value; nuclei count: measured here: cell number, toxicity
[4] = target: Voltage-gated potassium channel subunit beta-2 (Rattus norvegicus) (UniProt P62483); assay: inhibitors of rat Kvbeta2 reductase activity – biochemical, NADPH fluorescence, primary screen (AID 622;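 active = fluorescence slope higher than the sample average by over 3 SD, cut at about -0.22 in these data, passing the limit was not always enough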;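 also: slope of raw intensity against log time taken from 70 to 1610 s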); details: recombinant KvBeta, 4-cyanobenzaldehyde reduction, at 10 µM, stronger effect = higher value
[5] = target: Voltage-gated potassium channel subunit beta-2 (Rattus norvegicus) (UniProt P62483); assay: enhancers of rat Kvbeta2 NADPH turnover – biochemical, NADPH fluorescence, primary screen (AID 623;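 active = NADPH fluorescence slope more negative than the mean of all samples by about 3 SD, 99.7% confidence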;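 also: fluorescence intensity change per second fitted from 20 to 320 s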); details: Recombinant KvBeta, NADPH fluorescence decrease slope, 10 min; at 10 µM; stronger effect = lower value
[6] = target: Alpha-2C adrenergic receptor (Homo sapiens) (UniProt P18825); assay: compounds altering alpha2C-coupled GIRK flux – cell-based, HEK293 alpha2C/GIRK1/2, thallium flux, primary screen (AID 624;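 active = fluorescence slope after compound addition differing from the mean of all screened samples at 99.7% confidence, in either direction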;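 also: slope of fluorescence ratio to pre-addition baseline per second over 15 to 24 s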); details: thallium flux BTC fluorescence, at 10 µM, actives lie on both sides
[7] = blockers of RIG-like receptor reporter activation – cell-based, Sendai virus stimulus, luciferase, 10K MLSCN set, TLR/RLR signaling modifier project, primary screen (AID 602276;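 active = inhibition at or above 50% at 10 µM; inactive = inhibition below 50%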;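 also: firefly luciferase from ISG56 promoter only with Renilla not read in this screen; 0% = Sendai virus plus DMSO and 100% = medium plus DMSO without virus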); details: HEK293 RL24 IRF3 luciferase reporter, at 10 µM, stronger effect = higher value
[8] = TLR3 IRF3 reporter activation blockers – cell-based, poly I:C stimulus, luciferase, 10K MLSCN set, primary screen (AID 602277); details: HEK293-TLR3 RL24 IRF3 luciferase reporter, at 10 µM, stronger effect = higher value

Chain of Alpha-2C adrenergic receptor (Homo sapiens) (P18825 whole entry, looked up): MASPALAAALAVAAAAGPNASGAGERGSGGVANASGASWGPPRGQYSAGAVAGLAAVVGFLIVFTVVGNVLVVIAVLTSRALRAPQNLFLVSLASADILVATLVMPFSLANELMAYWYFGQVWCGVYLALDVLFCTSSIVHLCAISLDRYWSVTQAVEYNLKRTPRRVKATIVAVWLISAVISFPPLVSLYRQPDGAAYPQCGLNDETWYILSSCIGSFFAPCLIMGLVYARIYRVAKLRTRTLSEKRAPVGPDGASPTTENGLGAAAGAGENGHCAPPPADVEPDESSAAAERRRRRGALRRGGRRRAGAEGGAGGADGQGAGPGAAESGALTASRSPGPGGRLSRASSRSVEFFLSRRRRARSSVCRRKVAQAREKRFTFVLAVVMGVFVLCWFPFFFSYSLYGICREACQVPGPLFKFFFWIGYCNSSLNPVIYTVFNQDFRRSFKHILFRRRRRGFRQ
Chain of Voltage-gated potassium channel subunit beta-2 (Rattus norvegicus) (P62483 whole entry, looked up): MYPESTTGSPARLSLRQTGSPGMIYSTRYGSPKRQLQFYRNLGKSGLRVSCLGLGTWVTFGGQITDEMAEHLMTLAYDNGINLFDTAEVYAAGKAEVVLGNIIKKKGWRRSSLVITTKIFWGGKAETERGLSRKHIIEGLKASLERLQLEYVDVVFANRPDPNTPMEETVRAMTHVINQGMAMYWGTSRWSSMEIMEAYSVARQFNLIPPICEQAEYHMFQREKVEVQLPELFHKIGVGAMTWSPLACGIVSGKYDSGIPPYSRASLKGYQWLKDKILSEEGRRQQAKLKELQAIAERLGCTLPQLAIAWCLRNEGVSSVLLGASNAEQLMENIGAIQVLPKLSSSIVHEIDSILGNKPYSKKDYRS

SMILES | cell count [1] | inhibition [1] | inhibition of aggregation [2] | nuclei count [2] | inhibition [3] | nuclei count [3] | fluorescence slope [4] | NADPH fluorescence slope [5] | slope [6] | inhibition [7] | inhibition [8]
COC(=O)C1=C(C)NC2=C(C(=O)CCC2)C1c1coc2ccccc2c1=O (centres undefined) | 322 | -2.1% (inactive) | 14.4% (inactive) | 98.3% | -47.5% (inactive) | 111% | -0.244 (inactive) | 7.1e-06 (inactive) | 0.00668 (inactive) | 16.4% (inactive) | 48.4% (inactive)
O=C1CCc2cc(S(=O)(=O)N3CCC(C(=O)NCc4ccccn4)CC3)ccc2N1 | 599 | 0% (inactive) | 32.3% (inactive) | 115% | -26.3% (inactive) | 110% | -0.578 (inactive) | 1.3e-05 (inactive) | 0.00666 (inactive) | 13.9% (inactive) | 14.7% (inactive)
CCOC(=O)Cc1csc(/C(=N/O)C(N)=O)n1 | 638 | 2.7% (inactive) | 0.1% (inactive) | 126% | -62.8% (inactive) | 108% | -0.48 (inactive) | -9.9e-05 (inactive) | 0.00629 (inactive) | 13.2% (inactive) | 15.9% (inactive)
CCN(CCNC(=O)C1CCN(S(C)(=O)=O)CC1)c1ccccc1 | 395 | 3.8% (inactive) | -13.1% (inactive) | 113% | -24.7% (inactive) | 117% | -0.32 (inactive) | -3e-05 (inactive) | 0.00548 (inactive) | 15.1% (inactive) | 25.2% (inactive)
CCOC(=O)C1CN(S(=O)(=O)c2ccc(C)cc2)CCN1S(=O)(=O)c1ccc(C)cc1 (centres undefined) | 339 | 3.3% (inactive) | -36.8% (inactive) | 117% | -114% (inactive) | 122% | -0.591 (inactive) | 3.6e-05 (inactive) | 0.00631 (inactive) | 8.55% (inactive) | 11% (inactive)
O=C(CN1c2cccc3cccc(c23)S1(=O)=O)N1CCOCC1 | 253 | -5.5% (inactive) | 16% (inactive) | 83% | -59.8% (inactive) | 101% | -0.189 (inactive) | -1.8e-05 (inactive) | 0.00514 (inactive) | 17% (inactive) | 13.6% (inactive)
COc1cccc(-c2noc(-c3cccs3)n2)c1 | 390 | -0.7% (inactive) | 11.7% (inactive) | 110% | -29.5% (inactive) | 131% | -0.619 (inactive) | 2.2e-06 (inactive) | 0.00482 (inactive) | 6.14% (inactive) | -8.84% (inactive)
COC(=O)CCSCc1cn2cc(Cl)ccc2n1 | 373 | 2.8% (inactive) | -26.9% (inactive) | 103% | -85.2% (inactive) | 112% | -0.509 (inactive) | -1.7e-05 (inactive) | 0.00629 (inactive) | 18.6% (inactive) | 56.9% (active)
CC(=O)c1sc(NC(=O)C2COc3ccccc3O2)nc1C (centres undefined) | 604 | -0.3% (inactive) | 24.9% (inactive) | 87.8% | 19.7% (inactive) | 104% | -0.586 (inactive) | -2.4e-05 (inactive) | 0.00774 (inactive) | 15.8% (inactive) | -48.7% (inactive)
O=C(CCCC(=O)OCC(=O)NC1CCCC1)Nc1ccccn1 | 463 | 2.6% (inactive) | 1.1% (inactive) | 113% | -130% (inactive) | 179% | -0.6 (inactive) | -4.5e-05 (inactive) | 0.00354 (inactive) | 14% (inactive) | 17.5% (inactive)
O=C(C1CCC(CNc2c(N3CCCCC3)c(=O)c2=O)CC1)N1CCc2ccccc2C1 (centres undefined) | 557 | 8.9% (inactive) | -6.5% (inactive) | 95.1% | 44% (inactive) | 97.9% | -0.51 (inactive) | -1.9e-05 (inactive) | 0.00576 (inactive) | 8.75% (inactive) | 33.5% (inactive)
O=C(NCc1cccs1)c1cc2c(s1)CCCC2 | 377 | -16.3% (inactive) | 5.1% (inactive) | 89.1% | -21.4% (inactive) | 126% | -0.479 (inactive) | 6e-05 (inactive) | 0.0052 (inactive) | -44.6% (inactive) | -105% (inactive)
CCOC(=O)C(C(C)=O)c1nc(C)nc2c1nnn2Cc1ccccc1Cl (centres undefined) | 479 | 8.5% (inactive) | -6% (inactive) | 96.1% | -10.3% (inactive) | 106% | -0.356 (inactive) | -5.3e-05 (inactive) | 0.00379 (inactive) | -11.2% (inactive) | -19.4% (inactive)
CC(C)c1ccc(-c2nc(N3CCOCC3)[nH]c(=O)c2C#N)cc1 | 321 | -8.9% (inactive) | -12% (inactive) | 95.4% | -32.8% (inactive) | 114% | -0.405 (inactive) | -2e-05 (inactive) | 0.00599 (inactive) | 13.1% (inactive) | 13.1% (inactive)
